# According to PubChem BioAssay (NCATS):
# Activity calls are given as the source filed them. Calls follow the shape of the full dose curve.
# Experiment: qHTS drug screen for cell cycle checkpoint inhibitors in PARPi-resistant BRCA-mutant ovarian cancer cell lines. (AID 1963452)
# Details: PEO1/OlaR viability, CellTiter-Glo luminescence, 96 h, stronger effect = lower value
# Excerpt: Women's Malignancies Branch, Center for Cancer Research (CCR),
# National Cancer Institute (NCI), National Institutes of Health (NIH), Bethesda, MD
# Poly (ADP-ribose) polymerase inhibitors (PARPis) have changed the treatment paradigm in breast cancer gene (BRCA) - mutant high-grade serous ovarian carcinoma (HGSC). However, most patients eventually develop resistance to PARPis, highlighting an unmet need for improved therapeutic strategies. Using high-throughput drug screens, we identified ataxia telangiectasia and rad3-related protein/checkpoint kinase 1 (CHK1) pathway inhibitors as cytotoxic and further validated the activity of the CHK1 inhibitor (CHK1i) prexasertib in PARPi-sensitive and -resistant BRCA-mutant HGSC cells and xenograft mouse models. CHK1i monotherapy induced DNA damage, apoptosis, and tumor size reduction. We then conducted a phase 2 study (NCT02203513) of prexasertib in patients with BRCA-mutant HGSC. The treatment was well tolerated but yielded an objective response rate of 6% (1 of 17; one partial response) in patients with previous PARPi treatment. […] BRCA reversion mutation in previously PARPi-treated BRCA-mutant patients was not associated with resistance to CHK1i.
# Among others, 1082 oncology drugs, both approved and investigational, were prioritized based on their status in clinical trial development. […] Drugs with average Z-AUC values less than -1.0 in all three cell lines were classified as "hits" resulting in 151 oncology drug hits. The screen also confirmed cross-resistance between olaparib and other PARPis (rucaparib, niraparib, and talazoparib) in PARPi-resistant PEO1/OlaR and PEO4.
# [1] G. L. Lin, K. M. Wilson, M. Ceribelli, B. Z. Stanton, P. J. Woo, S. Kreimer, E. Y. Qin, X. Zhang, J. Lennon, S. Nagaraja, P. J. Morris, M. Quezada, S. M. Gillespie, D. Y. Duveau, A. M. Michalowski, P. Shinn, R. Guha, M. Ferrer, C. Klumpp-Thomas, S. Michael, C. McKnight, P. Minhas, Z. Itkin, E. H. Raabe, L. Chen, R. Ghanem, A. C. Geraghty, L. Ni, K. I. Andreasson, N. A. Vitanza, K. E.Warren, C. J. Thomas, M. Monje, Therapeutic strategies for diffuse midline glioma from high-throughput combination drug screening. Sci. Transl. Med. 11, (2019).
# [2] T. M. Yamamoto, A. McMellen, Z. L. Watson, J. Aguilera, R. Ferguson, E. Nurmemmedov, T. Thakar, G. L. Moldovan, H. Kim, D. M. Cittelly, A. M. Joglar, E. P. Brennecke, H. Wilson, K. Behbakht, M. J. Sikora, B. G. Bitler, Activation of Wnt signaling promotes olaparib resistant ovarian cancer. Mol. Carcinog. 58, 1770 - 1782 (2019).
# PROTOCOL TABLE (as described by Inglese J, Shamu CE and Guy RK. 2007)
# SEQUENCE No. (e.g., 1, 2, 3, etc.); […] (e.g., Cells, Incubation, Reagent, etc.); VALUE; DESCRIPTION.
# 1; Compounds; 20nL; 1536-well white tissue culture-treated plates.
# 2; Cells; 5 uL; PEO1, PEO4, and PEO1/OlaR cells at 600 cells per well.
# 3; Incubation; 96 hr; 37C, 95% humidity, 5% CO2.
# 4; Reagent; 3 uL; CellTiter-Glo (Promega).
# 5; Incubation; 15 min; room temperature.
# 6; Detection; Luminescence, PHERAstar (BMG Labtech) plate reader.
# NOTES (numbers refer to Sequence numbers above)
# 1. MIPE 5.0 compounds were acoustically dispensed by Echo Acoustic Liquid Handler (Beckman Coulter Life Sciences). Each compound was plated at an 11-point concentration range with 1:3 dilution. Bortezomib, a proteasome inhibitor (final concentration, 20 uM), was used as a positive.
# 2. PEO1, PEO4, and PEO1/OlaR were trypsinized and dispensed in 5 uLof growth medium using a Multidrop Combi dispenser at a density of 600 cells per well to allow compounds to be present during the exponential growth phase.
# 3. Plates were incubated for 96 hours at standard incubator conditions and covered by a stainless steel gasketed lid to prevent evaporation.
# 4. Three microliters of CellTiter-Glo (Promega) were added to each well.
# 5. Plates were incubated at room temperature for 15 min with a stainless-steel lid in place.
# 6. Luminescence readings were taken using PHERAstar (BMG Labtech). […]
# [1] = measured here: PEO1 parental Z-AUC
Compound,Z-AUC,Z-AUC [1],Z-AUC (measured here: PEO4 Z-AUC)
CC1=C(/C=C/C(C)=C/C=C/C(C)=C\C(=O)O)C(C)(C)CCC1,-0.242 (inactive),0.115,0.0344
COc1cc(/C=C(\C#N)C(=O)Nc2nnc(C(F)(F)F)s2)ccc1OCc1ccc(C(F)(F)F)cc1C(F)(F)F,0.582 (inactive),0.483,0.578
CN(C)S(=O)(=O)c1ccc2c(c1)/C(=C/c1cc3c([nH]1)CCCC3)C(=O)N2,1.05 (inactive),0.668,0.277
O=C1Nc2ccc(I)cc2/C1=C/c1cc(Br)c(O)c(Br)c1,1.3 (inactive),0.638,0.686
CCCc1c(OCCCOc2ccc(OCC(=O)O)cc2)ccc(C(C)=O)c1O,1.58 (inactive),1.27,1.18
